Rows were chosen to be rich in hits. Some 2.3% of all compounds tested hit in one or more screens of this group.
U2OS ROS induce – ROS inducers in U2OS cancer cells, primary screen, cell-based, H2DCF-DA fluorescence | U2OS ROS induction | ROS induction (% of piperlongumine), % at 10 µM | 46,000 compounds, 2% hits | AID 624156, 2012; in the data active = ROS induction above about 79%, passing the limit was not always enough;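 also: 0% = DMSO vehicle median and 100% = reference compound median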
YB-1 expr inh – inhibitors of YB-1 gene expression, primary screen, cell-based, fluorescence; 30,000 compounds, 0.37% hits; delta delta Cp (YB-1 minus CDIP) (no concentration beside the values); U2OS, qRT-PCR YB-1 vs CDIP delta delta Cp, 16 h; active compounds read high; zero = DMSO, each unit about twofold;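 active = delta delta Cp rounded down to an integer at or above 3, about 3 SD of DMSO wells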;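 also: higher means less YB-1 transcript or more CDIP transcript relative to DMSO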
The depositor's hits bear a star; / = no result shown.

SMILES	U2OS ROS induce	YB-1 expr inh
C[C@@H]1CCCCO[C@@H](CN(C)C(=O)Nc2ccccc2)[C@@H](C)CN([C@H](C)CO)C(=O)c2cc(NC(=O)CCC(F)(F)F)ccc2O1	95*	-0.41
C=CCn1c2ccccc2c2nnc(SCC(=O)c3ccc(Cl)cc3)nc21	70	/
C[C@@H]1CCCCO[C@@H](CN(C)Cc2ccc(C(F)(F)F)cc2)[C@@H](C)CN([C@H](C)CO)C(=O)c2cc(NC(=O)c3ccncc3)ccc2O1	98*	0.21
C[C@H]1CN([C@@H](C)CO)C(=O)Cc2cc(NS(C)(=O)=O)ccc2O[C@@H]1CN(C)Cc1ccccc1	131*	-0.26
CCOC(=O)c1c(-c2ccccc2)oc2ccc(O)c(CSCC(=O)Nc3ccccc3)c12	20	9.6*
COc1ccc(/C=C/C(=O)Nc2nc3ccc(S(C)(=O)=O)cc3s2)cc1Br	8	/
COCCOC(=O)N1C(=O)[C@@]2(c3ccccc31)[C@H](c1ccccc1OCCO)N1[C@H](c3ccccc3)[C@H](c3ccccc3)OC(=O)[C@H]1[C@@H]2C(=O)NC[C@H](O)c1ccccc1	348*	-0.49
COCCOC(=O)N1C(=O)[C@@]2(c3ccccc31)[C@H](C(N)=O)[C@H]1C(=O)O[C@H](c3ccccc3)[C@H](c3ccccc3)N1[C@@H]2c1ccccc1OCCO	73	-0.25
O=C(NO)c1cccc(C(=O)N/N=C/c2cc(F)ccc2O)c1	-10	-0.2
Fc1cccc(NC(=S)NCc2ccc3c(c2)OCO3)c1	-2	/
COC(CNC(=O)Cn1ncc2c(=O)oc3ccccc3c21)OC	-11	/
Cc1ccc(S(=O)(=O)Nc2ccc3c(c2)C(=O)N([C@H](C)CO)C[C@H](C)[C@@H](CN(C)S(=O)(=O)c2ccc(C)cc2)OCCCC[C@@H](C)O3)cc1	19	0.13
C[C@@H]1CCCCO[C@H](CN(C)C(=O)Nc2ccccc2)[C@@H](C)CN([C@H](C)CO)C(=O)c2cc(NC(=O)c3ccccc3)ccc2O1	14	4.4*
CSc1sc(-c2ccnc(SCC(=O)C(C)(C)C)n2)c2c1C(=O)CC(C)(C)C2	139*	-0.32
C=CCNC(=O)[C@H]1[C@@H]2C(=O)O[C@@H](c3ccccc3)[C@@H](c3ccccc3)N2[C@@H](c2ccc(OCCO)cc2)[C@]12C(=O)N(C(=O)OCCOC)c1ccc(C#CC3(O)CCCCCC3)cc12	105*	0.14
CCC(C(=O)NCc1cc(Br)ccc1OC)n1nc(C)n2c(cc3occc32)c1=O (stereo not drawn)	-8	/
